Screening results deposited in PubChem BioAssay by The Scripps Research Institute Molecular Screening Center.
The list is not random: actives were taken first. Their share in the collection is about 2.3%.
M1 antag: antagonists of human M1 muscarinic receptor. CHO-K1 hM1, Fluo-8 calcium fluorescence, ACh EC80 antagonist. inhibition, % at 3 µM. P11229. 360,000 tested, 1.3% active. AID 588852;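 active means percent inhibition above its own plate's cutoff, namely the mean of that plate's compound wells plus 3 SD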;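 further: peak over basal fluorescence ratio during 140 s after agonist addition; 0% = ACh EC80 plus DMSO and 100% = DMSO alone without agonist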
Target sequence (P11229 whole entry, looked up): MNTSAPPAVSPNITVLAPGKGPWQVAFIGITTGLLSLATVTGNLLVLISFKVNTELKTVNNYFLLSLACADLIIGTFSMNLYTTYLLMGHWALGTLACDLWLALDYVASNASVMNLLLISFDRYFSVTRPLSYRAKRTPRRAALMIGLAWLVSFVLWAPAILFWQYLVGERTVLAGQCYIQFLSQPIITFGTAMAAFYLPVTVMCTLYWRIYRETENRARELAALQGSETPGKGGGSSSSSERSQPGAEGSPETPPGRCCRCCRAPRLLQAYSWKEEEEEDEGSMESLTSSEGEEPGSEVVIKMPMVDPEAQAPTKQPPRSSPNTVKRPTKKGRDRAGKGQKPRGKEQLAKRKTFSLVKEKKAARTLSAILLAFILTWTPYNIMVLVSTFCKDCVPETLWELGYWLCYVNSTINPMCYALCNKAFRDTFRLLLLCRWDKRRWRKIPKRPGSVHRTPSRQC
CHO-K1 Ca antag: nonselective inhibitor or artifact in parental CHO-K1 cells. inhibition, % at 3 µM. ATP-induced calcium, Fluo-8 fluorescence. AID 602250. 360,000 tested, 0.6% active;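 active means inhibition above a per-plate cutoff, the plate's mean sample inhibition plus 3 SD, cut at about 24% in these data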;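 further: 0% = DMSO plus EC80 ATP and 100% = DMSO alone without ATP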
M1 ag parental: M1 agonist counterscreen hit in parental CHO-K1 cells. activation, % at 3 µM. Fluo-8 calcium fluorescence; scaled to maximal ATP response, vehicle zero. 360,000 tested, 0.48% active; in the data active means activation above about 15%;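 further: untransfected CHO-K1 host cells lacking M1 receptor as counterscreen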
M1 ag: agonists of human M1 muscarinic receptor. P11229. CHO-K1 hM1, Fluo-8 calcium fluorescence, agonist mode; 0% DMSO, 100% acetylcholine EC100. activation, % at 3 µM. 360,000 tested, 0.33% active. AID 588814;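 active means activation above the run's mean compound activation plus 3 SD, cut at about 16% in these data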;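 further: peak over basal fluorescence ratio within a 140 s kinetic read after compound addition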
M1 PAM parental: counter-screen for M1 PAMs: effect in parental CHO-K1 cells; ATP EC20, Fluo-8 calcium fluorescence; 0% at ATP EC20, 100% at ATP max; activation, % at 3 µM; 360,000 tested, 0.02% active;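 active means activation above the run cutoff, the mean activation of all test compounds plus 3 SD, cut at about 40% in these data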;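 further: peak over basal fluorescence ratio in a 140 s read after ATP addition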
M1 PAM: potentiates human M1 receptor response to acetylcholine | CHO-K1 hM1, Fluo-8 calcium fluorescence, ACh EC20; 0% = ACh EC20, 100% = maximal ACh | activation, % at 3 µM | 360,000 tested, 0.088% active | AID 588819; in the data active means activation above about 19%, passing the limit was not always enough
* hit, by the source's call; + = active, no number.

SMILES | M1 antag | CHO-K1 Ca antag | M1 ag parental | M1 ag | M1 PAM parental | M1 PAM
CCCOC1CCCN(C(=O)c2cc(Cl)c(Cl)cc2C(=O)O)C1 (centres undefined) | 52* | -10 | 0 | 60* | 10 | -18
N#Cc1ccccc1Cn1cc(/C=C/[N+](=O)[O-])c2ccccc21 | 50* | -1 | 3 | 4 | 18 | 8
COc1ccc(C(=O)NC(=S)Nc2ccc(CN3CCCCC3)cc2)cc1Cl | 29* | -10 | 3 | -7 | 17 | -22
Cc1cc(/C=N/n2cnnc2)c(C)n1-c1ccc(OCc2ccc(Cl)cc2)cc1 | 38 | 24* | 9 | 0 | 4 | -15
COc1ccccc1/C=C/C=N/n1c(-c2ccc(Cl)cc2)n[nH]c1=S | -27 | 53* | -1 | 0 | -16 | 12
O=C(CSc1ccc2nnc(-c3ccccc3)n2n1)NCc1ccc2c(c1)OCO2 | -14 | -12 | 0 | 1 | 15 | 5
COc1ccc(N(C)S(=O)(=O)c2cccc(C(=O)Nc3ccc(-n4cnnn4)cc3)c2)cc1 | 29* | -1 | 9 | 4 | 13 | -13
Cc1cc(C)c(C)c(OCCCCN(C)Cc2ccccc2)c1 | 65* | -4 | 3 | -7 | 24 | -29
CCn1ncc(CN2CCCC(C(=O)c3cccc(OC(C)C)c3)C2)c1C (centres undefined) | 98* | 9 | 0 | -9 | -5 | -26
CC(C)(C)c1ccc(C(=O)NC(=S)NNC(=O)COc2ccccc2)cc1 | 4 | -4 | 2 | 24* | 2 | 0
Cn1c(CC(=O)Nc2ccccc2F)nnc1SCC(=O)Nc1nccs1 | -4 | -10 | 1 | -3 | 10 | 10
COc1cccc(NC(=O)CN(C)C(=O)c2c(C)nn(CC(C)C)c2Cl)c1 | -13 | -8 | 0 | -1 | -2 | 14
CCOc1ccc(CN(C)CC(=O)Nc2ccccc2C(=O)NC2CC2)cc1 | -3 | 7 | 0 | -4 | -13 | 0
CCOC(=O)c1cc(=O)c2ccc(OCC(=O)Nc3ccc(F)cc3)cc2o1 | -8 | -1 | 25* | 10 | 10 | 9
Oc1ccc2ccccc2c1CN1CCN(C/C=C/c2ccccc2)CC1 | 77* | -4 | 0 | -7 | 15 | -30
O=C(Cn1cc(C(=S)N2CCOCC2)c2ccccc21)N1CCOCC1 | -27 | -6 | 1 | -2 | 19 | 9
Fc1ccc(/C=C2\CCCC3=C2Nc2ncnn2C3c2ccc(F)cc2)cc1 (centres undefined) | 32* | 19 | 5 | 2 | 3 | -8
COC(=O)CNC(=O)C1CCN(S(=O)(=O)c2cnc[nH]2)CC1 | -13 | -5 | 1 | -1 | 17 | 11
CCCS(=O)(=O)NC(=O)C1(C)CCN(C(=O)c2c(F)cccc2F)C1 (centres undefined) | -12 | 0 | 1 | -2 | 12 | 1
Cc1cc(C(=O)CN2C(=O)NC(CC(C)C)C2=O)c(C)n1C1CC1 (centres undefined) | -4 | 7 | 1 | -1 | -6 | 2
COc1cc(/C=N\n2nnnc2N)ccc1OCc1ccc(F)cc1 | + | 11 | 1 | -1 | -7 | -17
O=C(c1ccncc1)N1N=C(C2CCCCC2)CC1(O)C(F)(F)F (centres undefined) | 37* | 0 | 0 | -13 | -2 | -31
CCN1CCN(CCNC(=O)c2ccc(/C=C3/Sc4ccccc4N(Cc4cccc(Cl)c4)C3=O)cc2)CC1 | 57* | -2 | 6 | 1 | 1 | -22
COc1ccc(CC(=O)N(C)Cc2ccc(OC(F)F)cc2)cc1S(=O)(=O)N1CCOCC1 | 8 | 3 | 3 | -6 | -4 | -9
NC(=O)COC(=O)c1cc(-c2cccs2)nn1-c1ccccc1 | 2 | -6 | 0 | -2 | 10 | 6
SMILES | M1 antag | CHO-K1 Ca antag | M1 ag parental | M1 ag | M1 PAM parental | M1 PAM
CCOC(=O)/C(=C\C=C1/Sc2ccccc2N1CC)C(C)=O | 25 | 18 | 38* | 47* | -2 | -13
O=C(NCCc1ccccc1)c1ccc(Cl)c(S(=O)(=O)N2CCCC2)c1 | -8 | -3 | 13 | 1 | -6 | 8
Cc1ccc(NC(=O)c2cc(S(=O)(=O)N(C)C)ccc2N2CCCC2)cc1S(=O)(=O)N(C)C | 32* | -3 | 1 | -7 | 8 | -21
CC(C)(C)OC(=O)N1CCC(c2cc(=O)n3[nH]cc(C(=O)Nc4ccc(F)c(Cl)c4)c3n2)CC1 | -9 | -8 | 0 | -3 | 4 | 3
COc1ccc(C2(C(=O)Nc3ccc(S(=O)(=O)Nc4nc(C)cc(C)n4)cc3)CCCC2)cc1OC | -5 | -3 | 0 | -2 | 9 | 6
COC(=O)c1ccc(CSc2nc3ccccc3c(=O)n2Cc2ccco2)o1 | 36* | 13 | 6 | -5 | 11 | -20
O=P(O)(Cc1ccccc1)c1ccccc1 | -13 | -11 | 1 | -2 | 18 | 8
O=C(Nc1ccc(N2CCN(C(=O)c3ccccc3)CC2)cc1)c1ccc2c(c1)OCCO2 | 15 | 11 | 16* | 3 | -13 | -11
Nc1nc2ccccc2nc1N1CCCC1 | -6 | -10 | 2 | -7 | 20 | 4
CC(C)OC(=O)c1ccc(NC(=S)NC(=O)c2cncc(Br)c2)cc1 | -7 | -9 | 1 | -4 | 7 | 1
CCCCCCCNC(=O)C1(CC2CC(c3ccc(Cl)cc3)=NO2)CCN(C(=O)OC(C)(C)C)CC1 (centres undefined) | 3 | -6 | 1 | -7 | 2 | -5
COc1ccc(C(=O)Nc2ccc3c(c2)Cc2ccccc2-3)cc1 | -1 | 24* | 0 | 0 | -6 | 10
Cn1c(=O)cc(OCCCC(=O)N2CCN(c3ccccc3)CC2)c2ccccc21 | 1 | 30* | 2 | -4 | -7 | 7
COc1ccc(C(=O)/C=C/c2ccc(N(C)C)cc2)c(OC)c1 | 53* | 45* | 82* | 69* | -25 | -20
COc1cccc(N2CCN(C(=O)CSc3ccc(F)cc3)CC2)c1 | 29 | 7 | 1 | -1 | -7 | -9
Cc1cccc(CSC2=NCCN2S(=O)(=O)c2ccc(F)cc2)c1 | 39* | 11 | -1 | -2 | -25 | -16
O=C(CCCc1c[nH]c2ccccc12)NCc1ccccc1C(F)(F)F | -4 | -10 | 3 | -4 | -8 | 0
